These compounds were tested against T1, Mitogen-activated protein kinase 13 (Homo sapiens) (UniProt O15264). Conditions: at 1 µM.
T1 sequence (whole entry): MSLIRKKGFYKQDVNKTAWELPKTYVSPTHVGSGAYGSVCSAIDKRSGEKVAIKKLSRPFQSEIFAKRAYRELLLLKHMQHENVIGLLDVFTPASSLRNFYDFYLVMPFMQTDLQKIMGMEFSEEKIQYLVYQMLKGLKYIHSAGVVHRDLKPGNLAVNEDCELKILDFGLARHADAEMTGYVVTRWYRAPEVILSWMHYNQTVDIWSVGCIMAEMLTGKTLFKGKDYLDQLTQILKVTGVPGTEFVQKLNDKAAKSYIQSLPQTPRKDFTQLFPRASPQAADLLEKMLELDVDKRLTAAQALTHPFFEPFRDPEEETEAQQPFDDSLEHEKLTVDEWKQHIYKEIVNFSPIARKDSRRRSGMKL
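Note: mean inhibition of p38delta, screened as part of the GSK PKIS kinase inhibitor set.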

Row | Structure (SMILES) | inhibition
1 | ON=C1CCc2cc(-c3nc(C4CCNCC4)[nH]c3-c3ccncc3)ccc21 | 0.95%
2 | O=C1Nc2ccc(-c3cccnc3)cc2C1=Cc1cc(Br)c(O)c(Br)c1 | 3.3%
3 | CCOc1nccc2c1nc(-c1nonc1N)n2CC | 2.91%
4 | c1ccc(Cc2nc3ccc(Nc4ncnc5ccccc45)cc3[nH]2)cc1 | 5.18%
5 | O=C(Nc1ccc(Oc2ccc3[nH]c(NC(=O)c4ccco4)nc3c2)cc1)Nc1cc(C(F)(F)F)ccc1F | 1.53%
6 | FC(F)(F)c1ccc(-c2nn3ncccc3c2-c2ccnc(Nc3ccc4c(c3)OCCO4)n2)cc1 | 0.38%
7 | COc1cc2ncnc(Nc3ccc(C)c(O)c3)c2cc1OC | 6.31%
8 | c1ccc(Nc2ncc(-c3ccccc3)o2)cc1 | 4.65%
9 | Cc1ccc(NC(=O)CC2CC2)cc1-c1ccc(C(=O)NCC2CC2)cc1 | 4.09%
10 | OCc1ccc(-c2nc(-c3ccccn3)c(-c3ccc4c(c3)OCO4)[nH]2)cc1 | 4.05%
11 | Cc1ccc(Nc2ccnc(Nc3cccc(C(N)=O)c3)n2)cc1O | 4.69%
12 | CN(c1ccc(NC(=O)Nc2ccc(OC(F)(F)F)cc2)cc1)c1ccnc(Nc2cccc(S(N)(=O)=O)c2)n1 | 6.6%
13 | CN(C)C(=O)O[C@@H]1CN[C@@H](C#Cc2cc3ncnc(Nc4ccc(OCc5cccc(F)c5)c(Cl)c4)c3s2)C1 | 1.11%
14 | NS(=O)(=O)c1ccc(Nc2cc(-c3cccc(O)c3)n[nH]2)cc1 | 7.23%
15 | Cc1ccc2c(-c3ccnc(Nc4cccc(C(F)(F)F)c4)n3)c(-c3ccccc3)nn2n1 | 6.13%
16 | COC(=O)Nc1nc2cc(Oc3ccc(NC(=O)Nc4cccc(Br)c4)cc3)ccc2[nH]1 | 0.89%
17 | N#Cc1c(NC(=O)c2ccccc2F)sc2c1CCCC2 | -2.71%

Row | Structure (SMILES) | inhibition
18 | CN(C)CCCn1c(-c2nonc2N)nc2cnccc21 | 4.99%
19 | NS(=O)(=O)c1ccc(-c2cc3ccncc3cc2OCc2ccccc2)cc1 | 3.8%
20 | NS(=O)(=O)c1cccc(-c2cc3ccncc3cc2OCc2ccccc2)c1 | 5.95%
21 | N#Cc1cccc(Nc2nccc(-c3cnn4ncccc34)n2)c1 | 47.1%
22 | COc1cccc(-n2nc(C)c3c(N/N=C(\C)c4ccncc4)ncnc32)c1 | -0.68%
23 | Oc1cccc(-c2nc(-c3ccccc3)[nH]c2-c2ccncc2)c1 | 3.86%
24 | COc1cccc(-n2ncc3c(N/N=C/c4ccc(C)cc4)ncnc32)c1 | 6.26%
25 | COc1cccc(-n2ncc3c(N/N=C/c4ccc(S(C)(=O)=O)cc4)ncnc32)c1 | 6.79%
26 | NC(=O)c1sc(-n2cnc3ccccc32)cc1OCc1ccccc1Br | 5.08%
27 | Cc1cc(O)cc(C)c1/C=C/c1cncc(C(=O)N(C)C)c1 | 3.68%
28 | COc1cc(/C=N/Nc2ncnc3c2cnn3C(C)C)ccc1O | 3.06%
29 | NS(=O)(=O)c1ccc(N/N=C2\C(=O)Nc3ccc(Cl)cc32)cc1 | 3.33%
30 | Cc1cc(Cl)cc2c1NC(=O)C2=NNc1ccc(S(N)(=O)=O)cc1 | 1.98%
31 | NC(=O)c1cccc(Nc2nccc(Nc3cccc(F)c3)n2)c1 | 0.02%
32 | COc1cc2ncn(-c3cc(OCc4ccccc4S(C)(=O)=O)c(C#N)s3)c2cc1OC | 3.85%
33 | CCS(=O)(=O)c1ccc(OC)c(Nc2ncc(-c3cccc(OC)c3)o2)c1 | 4.76%
34 | CS(=O)(=O)Nc1cccc(-c2ccc3c(NC(=O)C4CC4)n[nH]c3c2)c1 | 1.02%
